Hits are enriched below; roughly 2.9% of the tested compounds scored in any of these assays.
PAFAH2 FP inh – PAFAH2 enzyme inhibitors, primary screen, biochemical, fluorescence polarization, human; Platelet-activating factor acetylhydrolase 2, cytoplasmic (Homo sapiens), Q99487; inhibition, % at 3.39 µM; AID 492956, 2010; recombinant PAFAH2, FP-rhodamine activity probe; actives 0.99% (n = 340,000);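 active = inhibition above the mean over all tested compounds plus 3 SD, cut at about 30% in these data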;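 also: inhibitors block probe labeling of enzyme so polarization drops; 0% = enzyme with DMSO and 100% = wells lacking PAFAH2 protein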
pPAFAH inh – pPAFAH enzyme inhibitors, primary screen, biochemical, fluorescence polarization, human. recombinant pPAFAH, FP-rhodamine probe fluorescence polarization. Platelet-activating factor acetylhydrolase (Homo sapiens), Q13093. AID 463082, 2010. actives 1.5% (n = 330,000). inhibition, % at 3.39 µM;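 active = inhibition above the mean inhibition across the screen plus 3 SD, cut at about 25% in these data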;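 also: inhibitors block binding of the rhodamine activity-based probe so polarization drops; 0% = enzyme with DMSO and 100% = wells lacking pPAFAH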
PME-1 inh – PME-1 inhibitors via competitive probe labeling, primary screen, biochemical, fluorescence polarization, FP-Rh probe, HTS; recombinant PME-1; inhibition, % at 5.9 µM; actives 0.53% (n = 320,000); AID 2130, 2009;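 active = inhibition above the campaign mean of all compounds plus 3 SD, cut at about 26% in these data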;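 also: competitive labeling of PME-1 active site by serine hydrolase directed probe; 0% = PME-1 with DMSO and 100% = wells lacking PME-1 enzyme; inhibitors block probe labeling so polarization falls and inhibition rises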
Fam108B inh – mouse Fam108B serine hydrolase inhibitors, primary screen, counter-screen for RBBP9 inhibitor project, biochemical, fluorescence polarization. inhibition, % at 9.51 µM. actives 0.33% (n = 300,000). recombinant Fam108B, FP-Rh probe fluorescence polarization;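 active = inhibition above the screen mean inhibition plus 3 SD, computed separately per campaign, cut at about 18% in these data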;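 also: inhibitors lower polarization as less probe binds the enzyme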
PAFAH1B2 inh – PAFAH1B2 enzyme inhibitors, primary screen, biochemical, fluorescence polarization, human; actives 1.2% (n = 340,000); inhibition, % at 3.39 µM; recombinant PAFAH1B2, FP-rhodamine activity probe;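 active = inhibition above the mean of all tested compounds plus 3 SD, cut at about 24% in these data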;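 also: 0% = enzyme with DMSO and 100% = wells lacking PAFAH1B2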
Target sequence (P68402 whole entry, looked up): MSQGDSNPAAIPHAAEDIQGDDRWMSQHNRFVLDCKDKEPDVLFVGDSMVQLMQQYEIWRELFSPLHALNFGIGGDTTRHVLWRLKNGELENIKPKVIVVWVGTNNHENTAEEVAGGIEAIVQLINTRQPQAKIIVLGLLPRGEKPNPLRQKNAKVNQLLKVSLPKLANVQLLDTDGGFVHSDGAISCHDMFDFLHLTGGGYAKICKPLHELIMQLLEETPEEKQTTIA
PAFAH1B3 FP inh – PAFAH1B3 enzyme inhibitors, primary screen, biochemical, fluorescence polarization, human; recombinant PAFAH1B3, FP-rhodamine probe; inhibition, % at 3.39 µM; actives 0.28% (n = 340,000); AID 492972, 2010;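 active = inhibition above the screen-wide average of all tested compounds plus 3 SD, cut at about 25% in these data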;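 also: 0% = enzyme with DMSO only and 100% = wells lacking PAFAH1B3 protein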
Target sequence (Q15102 whole entry, looked up): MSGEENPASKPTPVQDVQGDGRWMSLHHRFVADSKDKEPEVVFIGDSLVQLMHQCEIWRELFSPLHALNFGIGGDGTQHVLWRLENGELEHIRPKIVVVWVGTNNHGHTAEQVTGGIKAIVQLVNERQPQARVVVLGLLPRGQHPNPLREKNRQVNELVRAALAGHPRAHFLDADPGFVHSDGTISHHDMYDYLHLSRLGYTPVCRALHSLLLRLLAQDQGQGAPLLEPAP
pPAFAH confirm – pPAFAH (PLA2G7) enzyme inhibitors, confirmation, biochemical, fluorescence polarization, human; recombinant pPAFAH, FP-Rh probe fluorescence polarization; shares compounds with pPAFAH inh; AID 463230, 2010; actives 72% (n = 2,300); inhibition, % at 3.39 µM;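 active = mean inhibition of the triplicate above the hit cutoff set for the earlier primary screen, cut at about 25% in these data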;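 also: 0% = enzyme with DMSO and 100% = wells lacking pPAFAH enzyme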
* marks the source's active call; other numbers are inactive results; · = no result shown.

SMILES	PAFAH2 FP inh	pPAFAH inh	PME-1 inh	Fam108B inh	PAFAH1B2 inh	PAFAH1B3 FP inh	pPAFAH confirm
O=C(O)c1ccc(N/N=C/c2cn(Cc3ccccc3F)c3ccccc23)cc1	9.5	45.7*	28.9*	17.0	8.2	14.2	62.5*
O=C(/C=C/c1ccco1)NC(=S)Nc1ccc(C(=O)O)cc1	-0.4	38.9*	-32.5	6.4	1.8	13.0	6.9
COC(=O)CCC(=O)OC1(C)C(=O)C2=COC(c3ccc(OC)cc3)=CC2=C(Br)C1=O (stereo unspecified)	·	35.2*	-0.2	1.8	·	·	20.7
C=CCSc1nnc(NC(=O)C2CC(=O)N(c3ccc4c(c3)OCCO4)C2)s1 (stereo unspecified)	11.7	1.0	·	·	1.9	-0.4	·
O=C(O)CN1C(=O)/C(=C\c2cc(Br)ccc2OCc2ccc([N+](=O)[O-])cc2)SC1=S	12.1	58.9*	15.2	12.8	6.2	8.2	58.1*
COc1cc(C(=O)OCC(=O)NCc2ccc(F)cc2)ccc1OCC(C)C	27.2	5.4	3.1	2.5	-3.8	-2.2	·
CN(CC(=O)Nc1ccc(N2CCOCC2)cc1)CC(=O)Nc1ccc(N2CCOCC2)cc1	4.2	41.7*	-5.7	1.6	4.0	0.3	35.0*
O=C1CC(N(O)c2ccccc2)C(=O)N1c1ccc(Cl)c(Cl)c1 (stereo unspecified)	1.1	49.1*	21.7	-1.5	-2.6	4.2	4.9
O=C1NC(=Nc2ccc3ccccc3c2)S/C1=C/c1ccco1	5.2	55.2*	2.9	11.4	12.7	1.2	21.6
Cc1ccc(C2C(C#N)=C(N)Oc3c2sc2ccccc32)o1 (stereo unspecified)	·	37.8*	6.0	4.4	·	·	30.2*
COCCN(C(=O)c1ccccc1Oc1ccccc1)c1c(N)n(CC(C)C)c(=O)[nH]c1=O	3.0	0.2	0.3	·	3.9	-6.0	·
CC(=O)C1=C(O)C(=O)N(c2ccc(S(N)(=O)=O)cc2)C1c1cccc([N+](=O)[O-])c1 (stereo unspecified)	-2.2	3.2	3.7	1.4	2.8	1.0	·
CCOc1cccc(NC(=O)CSc2sc3c(O)cc(=O)[nH]c3c2C#N)c1	-0.9	15.5	-27.8	-5.7	0.8	8.6	·
COCC(=O)N(Cc1cc2ccc(C)cc2[nH]c1=O)c1ccc(OC)cc1	-6.3	9.5	-1.0	0.8	1.0	15.0	·
CCCC(=Nc1ccc(N)cc1)C1=C(O)C(C(=O)OC)C(C)(C)CC1=O (stereo unspecified)	16.5	40.1*	34.2*	16.4	3.7	12.7	4.9
COc1cc(N2C(=O)NC3CC2(C)Oc2ccccc23)cc(OC)c1OC (stereo unspecified)	-5.2	35.2*	0.0	4.6	3.5	9.1	1.9
CC1=Nc2nc(N3CCCCCC3)c(C#N)c3c4c(nc(c23)N1)N(c1ccc2ccccc2c1)C(=O)C4	23.2	59.1*	22.7	6.3	7.1	4.4	21.7
O=c1[nH]c(=S)[nH]c2nc(-c3ccccc3)cnc12	1.0	-1.8	2.1	2.0	4.0	8.7	·
COc1cc2cc(Oc3ccc4ccc(=O)oc4c3)c(=O)oc2cc1OC1OC(COC(=O)CC(C)(O)CC(=O)O)C(O)C(O)C1O (stereo unspecified)	10.5	7.3	-0.4	0.1	0.4	13.8	·
Cc1ccc(C(=O)Nc2ccccc2N2CCOCC2)cc1S(=O)(=O)N1CCOCC1	0.8	-0.1	0.9	·	-3.5	-2.1	·
O=[N+]([O-])c1ccc(N/N=C/c2cccc(O)c2O)c(S(=O)(=O)N2CCOCC2)c1	-14.0	45.0*	31.4*	-5.9	-7.6	4.5	56.8*
O=C1Nc2ccc(Br)cc2C1(O)c1ccccc1 (stereo unspecified)	-2.1	-5.0	-9.1	-4.7	1.4	7.8	·
O=C(COC(=O)c1ccc([N+](=O)[O-])o1)NCc1ccc(F)cc1	8.8	5.4	·	·	2.1	7.7	·
Cc1cc(C(=O)N/N=C2\CC(=O)c3ccccc32)c(C)n1-c1ccc(F)cc1	0.8	42.4*	9.9	6.2	2.0	14.1	31.8*

High-throughput results deposited in PubChem by The Scripps Research Institute Molecular Screening Center.
